Measured values: PubChem BioAssay (NCI)
Compounds without any hit were thinned out: in the full panel of roughly 83,000, 20% have a hit.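 Activity criterion: percent growth below 10, measured after cells in 96-well plates were exposed to a single compound concentration for 48 hours.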 Values without a mark were called inactive. Calls of active or inactive are those of the source.

Columns and labels:
Test in all cases: NCI-60 one-dose screen, 48 h (100 = growth as untreated, 0 = no growth, -100 = all killed)
Conditions in all cases: 10 µM unless noted
[1] = tested on: DU-145 prostate
[2] = tested on: K-562 leukemia
[3] = tested on: MALME-3M melanoma
[4] = tested on: MDA-MB-231 breast
[5] = tested on: RXF 393 renal
[6] = tested on: SF-268 CNS
[7] = tested on: SF-295 CNS
[8] = tested on: SF-539 CNS
[9] = tested on: UACC-257 melanoma
[10] = tested on: HCT-15 colon
[11] = tested on: HT29 colon
[12] = tested on: SNB-75 CNS
[13] = tested on: SNB-19 CNS
[14] = tested on: U251 CNS
[15] = tested on: PC-3 prostate
[16] = tested on: SK-MEL-5 melanoma
[17] = tested on: UACC-62 melanoma
[18] = tested on: LOX IMVI melanoma
[19] = tested on: SK-MEL-28 melanoma

Row | Structure (SMILES) | growth [1] | growth [2] | growth [3] | growth [4] | growth [5] | growth [6] | growth [7] | growth [8] | growth [9] | growth [10] | growth [11] | growth [12] | growth [13] | growth [14] | growth [15] | growth [16] | growth [17] | growth [18] | growth [19]
1 | CCCCCCN1C=C/C(=C\C(=O)n2ccc3ccccc32)c2ccccc21 | 74% | 31.8% | 70.6% | 73% | 74.3% | 80.9% | 34.4% | 87% | 71.6% | 79.6% | 65.1% | 65.8% | 56.7% | 46.9% | 58.6% | 30.8% | 57.9% | 18.7% | 101%
2 | CN1CCN(Cc2ccc(NC(=O)c3cncc(C#Cc4cnc5ccc(OCCCS(C)(=O)=O)nn45)c3)cc2C(F)(F)F)CC1 | 1.01% (active) | 5.44% (active) | -80.5% (active) | -20.7% (active) | -79.6% (active) | -45.8% (active) | 0.237% (active) | -68.4% (active) | -27.6% (active) | 3.14% (active) | -10.8% (active) | -91.7% (active) | 1.67% (active) | -4.26% (active) | 1.61% (active) | -57% (active) | -57.3% (active) | -82.6% (active) | -21.8% (active)
3 | CN1CCN(Cc2ccc(NC(=O)c3cncc(C#Cc4cnc5ccc(N)nn45)c3)cc2C(F)(F)F)CC1 | 17.7% | 6.78% (active) | -36.6% (active) | 2.36% (active) | -9.41% (active) | 6.31% (active) | 53.8% | 3.36% (active) | 55.3% | 49.5% | 5.96% (active) | 57.7% | 35% | 54.6% | 36.9% | 60.8% | 70.8% | -63% (active) | 41.2%
4 | O=C(COc1ccc(/C=C2\C(=O)Nc3cc(Cl)ccc32)cc1)Nc1ccc(Cl)cc1 | 85.9% | 32.8% | 98.7% | 82.8% | 76.4% | 72.6% | 66% | 66.8% | 78.4% | 42.5% | 74.6% | 78.9% | 82.1% | 85.2% | 54.5% | 72.8% | 24.6% | 44.8% | 78.7%
5 | C/C(=N\NC(N)=S)c1nnn(-c2ccc([N+](=O)[O-])cc2)c1C | 104% | 119% | 92.8% | 96.2% | 66.2% | 97% | 98.8% | 97.5% | 98.4% | 86.9% | 104% | 87.3% | 95.6% | 98.1% | 90.8% | 100% | 98.4% | 94.9% | 104%
6 | COc1cc2oc(-c3cccc(NC(=O)c4cccc([N+](=O)[O-])c4)c3)cc(=O)c2c(OC)c1OC | 66.9% | 60.3% | 33.7% | 41% | 36.4% | 43.2% | 79.8% | -8.95% (active) | 88.2% | 56% | 66.4% | -13.5% (active) | 53.6% | 41.9% | 50.2% | 55% | 51% | 33.4% | 88.1%
7 | CC(O)c1cccc(/C(N)=N/C(N)=N/c2nc3ccccc3s2)c1 (configuration not stated) | 96.8% | 72% | 97% | 94.9% | 104% | 94.3% | 86.7% | 96.8% | 103% | 56.7% | 110% | 80% | 89.3% | 74.2% | 64.9% | 83.4% | 87.8% | 64.3% | 100%
8 | O=C(O)CC1CCN(c2ccc3nnc(Cl)n3n2)CC1 | 107% | 105% | 102% | 112% | 109% | 100% | 102% | 102% | 109% | 98.8% | 101% | 84.7% | 100% | 110% | 104% | 101% | 95.5% | 95.6% | 102%
9 | COc1ccc2c(c1)c(-c1nnc(N)nc1-c1c[nH]c3ccc(F)cc13)cn2C | 70.4% | 11.9% | 75.7% | 73.7% | 47.8% | 54.2% | 33% | 40.5% | 62.5% |  | 11.1% | 24.3% | 45.2% | 34.5% | 51.2% | 35.4% | 35.9% | 42.7% | 67.5%
10 | CCC1=Cc2c(OC)cccc2OC12C=Cc1c(OC)cccc1O2 (configuration not stated) | 27.1% | 7.63% (active) | 50.9% | 11% | 1.82% (active) | 58.6% | 4.11% (active) | -5.65% (active) | 75.7% | 13.4% | 4.59% (active) | 18.6% | 24.8% | 24.7% | 36.1% | 25.7% | 26.2% | 28.4% | 52%
11 | Cc1ccc(NC(=O)/C=C/c2ccc(OCCCOc3ccc4c(C)cc(=O)oc4c3)cc2)cc1 | 60.6% | 90.7% | 44.8% | 54.6% | 44.1% | 39.1% | 50.1% | 57.8% | 69.8% | 85.5% | 71.3% | -6.2% (active) | 38.2% | 71.6% | 74.5% |  | 93% | 68.8% | 59.9%
12 | O=C1CSC(c2cn(-c3ccccc3)nc2-c2ccc(Cl)cc2)N1c1ccccc1 (configuration not stated) | 115% | 109% | 115% | 107% | 126% | 109% | 99.5% | 99% | 102% | 101% | 106% | 99.9% | 112% | 106% | 99.7% | 99.4% | 99% | 100% | 118%
13 | O=C(CCCCCCNC(=O)C(O)(O)C(F)(F)F)Nc1ccc(Br)cc1 | 0.633% (active) | 15.2% | 10.1% | 28.4% | -38.1% (active) | 8.01% (active) | -25.3% (active) | 18.5% | 15.5% | 20.8% | 2.18% (active) | 33.9% | 14.7% | -21.3% (active) | 31.6% | -68.3% (active) | -50% (active) | -75.2% (active) | 9.41% (active)
14 | CC(C)(C)Nc1nc2c(OCCc3ccccc3)cccn2c1-c1cccc(Oc2ccccc2)c1 | 25.5% | 15.7% | 0.427% (active) | 17.7% | -8.9% (active) | 32.4% | 6.47% (active) | -0.94% (active) | 6.07% (active) | 6.6% (active) | 6.41% (active) | 43.5% |  | 13.5% | 17.5% | -75% (active) | 15% | 3.93% (active) | 34%
15 | Oc1[nH]c2ccc(Cl)cc2c1N=Nc1nc(N=Nc2c(O)[nH]c3ccc(Cl)cc23)nc(N2CCCCC2)n1 | 68% | 39.3% | 58.8% | 64.5% | 86.8% | 54.5% | 24.3% | 79.5% | 105% | 88.4% | 39.3% | 95.3% | 42.1% | 19.8% | 19.5% | 87% | 88.5% | 24.6% | 97.5%
